This is an account of results in PubChem BioAssay (NCI).

Several values for one entry are separate records, joined by “and”; a condition that tells them apart may be missing. Identical values can stand only once. Compounds without any hit were thinned out: in the full panel of roughly 83,000, 20% have a hit.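 Values shown are percent growth following 48 h exposure of cells in 96-well plates to a single concentration of compound; below 10 was considered active.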 A number with no mark means an inactive call. Activity calls are given as the source filed them.

This assay deals with HL-60(TB) leukemia. Nature of the assay: NCI-60 one-dose screen, 48 h (100 = growth as untreated, 0 = no growth, -100 = all killed). Particulars: 10 µM unless noted.
On to `CNC(=O)Nc1ccc(-c2nc(N3CCOCC3)nc3c2cnn3C2CCOCC2)cc1`, for which the growth was 11.3%. Then `CCN1C(=O)N(CC)C2C1NN=c1s/c(=C\c3ccc(Cl)cc3Cl)c(=O)n12` (stereo unspecified), with -52.1% (active); and `O=C(NN1C(=O)CSC1c1ccc(Cl)cc1)c1[nH]c2ccc(F)cc2c1-c1ccccc1` (stereo unspecified), with 35.5%. In the case of `COC(=O)/C=C1/SC(=Nc2cccc(OC)c2)N(CCc2c[nH]c3ccc(O)cc23)C1=O`, the growth is 59.8%.

For `COc1ccc(C(=O)c2cc(C)c(OC)c(C)c2)c(OC)c1O`, the growth is -25.8% (active). As to `O=C1C=CC2(NN=C(c3ccccc3)N2c2cccc(Cl)c2)c2cccc(O)c21` (stereo unspecified), the growth is 21.8%.

As for `O=[N+]([O-])c1cnc(Sc2ccncn2)c([N+](=O)[O-])c1`, the growth is 11.3%. As for `COc1cc2c(cc1OCCCCCn1c3ccccc3c3ccccc31)N=C[C@@H]1CCCN1C2=O`, the growth is -46.7% (active).

Take `Cc1cc(C(=O)O)c(C)cc1C(=O)O`: the growth is 113%.

Take `CC(=O)O[C@H]1CC[C@@]2(C)[C@@H](CC[C@@H]3[C@@H]2CC[C@]2(C)C=C(C=O)C[C@@H]32)C1`: the growth was -37.5% (active). With `COc1ccccc1C(C[N+](=O)[O-])c1c(-c2ccccc2)[nH]c2cc(C)ccc12` (stereo unspecified), the growth is 58.9%.

With `CC(C)NCCCNC1=C(Cl)C(=O)c2ccccc2C1=O`, the growth was 11.5%.

For `CC(C)c1ccc(COCc2cc(CN3CCCC3)c(O)c3ncccc23)cc1`, the growth was -20.3% (active).

Take `Nc1ccc(-c2nn3c(CCC(=O)c4nc5ncccc5[nH]4)nnc3s2)c(O)c1`: the growth was 107%. As to `O=C(/C=C/c1c(Cl)nc2sccn12)c1nccs1`, the growth is 81.5%. On to `CCN(CC)CCCOc1ccc2c(c1)O/C(=C\c1cccc(OC)c1)C2=O`, for which the growth is 97.4%.

Regarding `COc1cc(C)cc2oc3oc(=O)c(-c4nc5ccccc5s4)cc3c(=O)c12`, the growth is 109%. Then `CN(C)CCNC(=O)n1cc(-c2ccncc2)c(-c2cc(O)cc(Cl)c2)n1`, with 87.1%. Under `CCCCc1ccc(Nc2ccc(Nc3ccc(CCCC)cc3S(=O)(=O)O)c3c2C(=O)c2ccccc2C3=O)c(S(=O)(=O)O)c1` stands 96%. Then `Cn1c(I)c(C#C[Si](C)(C)C)c(=O)n(C(=O)c2ccccc2)c1=O`, with -59% (active). As to `COc1ccc2sc3cccc(NCCN(C)C)c3c(=O)c2c1`, the growth was -49.5% (active).

For the compound `O=Nc1ccc(NO)c2ccccc12`, the growth was 108% and 26.9%. Then `CN(C)C(=S)SC(=S)N(C)C`, with 103% and 93.8%; and `N#Cc1ccc(OC(=O)Nc2cc(Cl)cc(Cl)c2)cc1`, with -0.568% [100 µM] (active). For `CCCCCCCCCCCCCCCCCCNC(=S)N/N=C/c1ccc(OC)c(OC)c1`, the growth was 73.6%. `C=C1C(=O)O[C@H]2[C@H]1CC/C(COC(=O)NCc1ccc(OC)cc1)=C\CC[C@@]1(C)O[C@@H]21`: the growth is 11.1%.
